# From PubChem BioAssay (Tox21)
# Records with an inconclusive call do not appear. Where a call stands in place of a potency, no number is given. Activity calls are given as the source filed them. Calls come from the whole dose curve; as a rule, active = well fitted inhibition curve with a large enough effect in the repeat runs; inconclusive = weak or mixed curves; inactive = no such curve, though single readings can be large or run the other way.
# Target: Androgen receptor (Homo sapiens) (UniProt P10275)
# Sequence (P10275 whole entry, looked up): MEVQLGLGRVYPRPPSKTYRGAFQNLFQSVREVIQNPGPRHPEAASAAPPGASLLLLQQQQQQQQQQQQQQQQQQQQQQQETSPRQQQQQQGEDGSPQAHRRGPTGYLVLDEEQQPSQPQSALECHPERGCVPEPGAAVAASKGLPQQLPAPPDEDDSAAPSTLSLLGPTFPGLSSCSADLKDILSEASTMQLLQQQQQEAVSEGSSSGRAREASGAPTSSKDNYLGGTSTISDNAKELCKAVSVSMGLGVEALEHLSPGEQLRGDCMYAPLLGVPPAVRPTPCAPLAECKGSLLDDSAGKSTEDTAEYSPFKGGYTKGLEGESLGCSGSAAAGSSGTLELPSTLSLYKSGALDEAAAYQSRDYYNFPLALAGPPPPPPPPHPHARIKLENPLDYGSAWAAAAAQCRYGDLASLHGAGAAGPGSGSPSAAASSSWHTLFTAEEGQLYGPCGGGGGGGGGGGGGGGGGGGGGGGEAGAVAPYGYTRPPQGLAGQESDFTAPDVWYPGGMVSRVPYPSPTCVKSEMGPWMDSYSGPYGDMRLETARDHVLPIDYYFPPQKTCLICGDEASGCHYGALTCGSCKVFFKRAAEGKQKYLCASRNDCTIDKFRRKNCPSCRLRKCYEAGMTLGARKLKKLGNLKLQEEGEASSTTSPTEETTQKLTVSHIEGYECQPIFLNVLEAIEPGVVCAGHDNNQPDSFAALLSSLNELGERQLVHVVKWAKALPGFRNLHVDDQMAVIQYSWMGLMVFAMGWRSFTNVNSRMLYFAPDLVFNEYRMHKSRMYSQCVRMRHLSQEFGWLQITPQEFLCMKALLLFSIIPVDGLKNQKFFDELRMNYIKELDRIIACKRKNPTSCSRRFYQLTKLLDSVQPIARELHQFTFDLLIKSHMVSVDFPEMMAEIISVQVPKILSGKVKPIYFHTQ
# Test: qHTS assay to identify small molecule antagonists of the androgen receptor (AR) signaling pathway using the MDA cell line in the presence of 0.5 nM R1881 (AID 1259243); note: nearly all actives have a fitted effect of over 50% in size
# Conditions: MDA-kb2 MMTV-luciferase, R1881 0.5 nM, 16 h; series mostly up to 92.4 µM
# Excerpt: U.S. Tox21 Program National Center for Advancing Translational Sciences [NCATS] NIH Chemical Genomics Center [NCGC] U.S. Environmental Protection Agency [EPA] National Institutes of Environmental Health Sciences [NIEHS] National Toxicology Program [NTP] U.S. Food and Drug Administration [FDA] Tox21 Assay Overview: Androgen receptor (AR) is an important member of the nuclear receptor family. Its signaling plays a critical role in AR-dependent prostate cancer and other androgen related diseases. Considerable attention has been given in the past decades to develop methods to study and screen for the environmental chemicals that have the potential to interfere with metabolic homeostasis, reproduction, developmental and behavioral functions. Therefore AR binding assay for screening androgen antagonists can be used to identify potential endocrine disruptors. MDA-kb2 cells (from ATCC, deposited by Wilson et al.) were used to screen for AR inhibitors against Tox21 compound libraries. These cells are human breast carcinoma cells that were stably transfected with a luciferase reporter gene under control of the MMTV promoter that contains response elements for both androgen receptor (AR) and glucocorticoid receptor (GR). The current screening for identification of AR inhibitors against Tox21 libraries used lower concentration (0.5 nM) of R1881 as a stimulator.
# Tox21 Assay Protocol Summary: MDA-kb2 cells (cells cultured without CO2) were dispensed at 3,000 cells/well in 4 uL of culture medium into white wall/solid-bottom 1536-well plates (Corning Life Sciences, Corning, NY) using a Multidrop Combi (ThermoFisher Scientific, Waltham, MA) dispenser. After the assay plates were incubated at a 37C and 0% CO2 for 5 hr, 23 nL of compounds dissolved in DMSO, positive controls or DMSO only was transferred to the assay plate by a Pintool station (Kalypsys, San Diego, CA). The transfer of compounds was followed by the addition of 1 uL of 0.5 nM (final concentration) agonist (R1881)/culture medium using a Flying Reagent Dispenser (FRD, Aurora Discovery, San Diego, CA). The plates were incubated at 37C and 0% CO2 for 16 hr. For luciferase reporter gene assay, 4 uL of ONE-Glo reagent (Promega Corporation, Madison, WI) was added to each well using the FRD and after 30 min incubation at room temperature luminescence intensity was measured using ViewLux plate reader (PerkinElmer, Shelton, CT).
# Potency is the fitted concentration of half-maximal effect.
row,Structure (SMILES),Potency
1,OCCCO,inactive
2,COC(=O)/C=C/C(C)=C\C=C\C(C)=C\C=C\C=C(C)\C=C\C=C(C)\C=C\C(=O)O,inactive
3,CC(C(=O)O)c1ccc2c(c1)Cc1cccnc1O2 (stereo not given),inactive
4,O=C(c1ccco1)N1CCNCC1,inactive
5,NC(=O)c1ccccc1C(N)=O,inactive
6,CC(CC(C#N)(c1ccccc1)C(C)C)N(C)C (stereo not given),inactive
7,CCCC(=O)OCCC(C)C,inactive
8,Nc1ccc(F)cc1F,inactive
9,O=c1[nH][nH]c2ccccc12,inactive
10,O=C(c1ccc(Cl)cc1)c1ccc(Cl)cc1,inactive
11,C[C@H](N)C(=O)N[C@@H](C)C(=O)NC1[C@H]2CN(c3nc4c(cc3F)c(=O)c(C(=O)O)cn4-c3ccc(F)cc3F)C[C@@H]12 (stereo not given in full),inactive
12,FC(F)(Cl)C(F)(Cl)Cl,inactive
13,NCCOCCOCCN,inactive
14,CCOc1ccc2c(c1)C(C)CC(C)(C)N2 (stereo not given),inactive
15,NC(=O)c1ccccc1,inactive
16,O=C(O)c1ccc(O)c(O)c1,inactive
17,Clc1cccc(C(c2ccc3nc[nH]c3c2)n2ccnc2)c1 (stereo not given),inactive
18,CCCc1ccc(OC)cc1,inactive
19,CCCCCCCCOCCCN,inactive
20,N#C[C@@H]1CC(F)(F)CN1C(=O)CNC1CC2CCC(C1)N2c1ncccn1 (stereo not given in full),inactive

row,Structure (SMILES),Potency
1,CCC(C(=O)O)c1ccc(N2Cc3ccccc3C2=O)cc1 (stereo not given),inactive
2,Cc1ccc2c(Cl)cc(Cl)c(O)c2n1,inactive
3,Cc1nc(C)c(C)nc1C,inactive
4,CCC[Si](OC)(OC)OC,inactive
5,CCCC1CCOC(C)S1 (stereo not given),inactive
6,O=C(OC1C[C@H]2CC[C@@H](C1)[N+]21CCCC1)C(O)(c1ccccc1)c1ccccc1 (stereo not given in full),inactive
7,CCOc1cc(OCC)c(C(C)=O)cc1OCC,26.8 µM (active)
8,CCOc1ccc(NC(C)=O)cc1N,inactive
9,CCCOC(C)=O,inactive
10,CCN(CC)CC(=O)OCC(=O)[C@@]1(O)CC[C@H]2[C@@H]3CCC4=CC(=O)CC[C@]4(C)[C@H]3[C@@H](O)C[C@@]21C,inactive
11,CCOCCn1c(N2CCCN(C)CC2)nc2ccccc21,inactive
12,CC[C@H](NC(C)C)[C@H](O)c1ccc(O)c2[nH]c(=O)ccc12,inactive
13,CC1(C)[C@@H]2CC[C@]3(C2)[C@@H]1C(=O)CCC3(C)C,inactive
14,CCC1=C(C)CN(C(=O)NCCc2ccc(S(=O)(=O)NC(=O)NC3CCC(C)CC3)cc2)C1=O (stereo not given),inactive
15,Cc1c(N=C=O)cccc1N=C=O,inactive
16,O=C(O)c1ccncc1,inactive
17,CCCN(C1CCN(C(=O)C2CCNCC2)CC1)[C@@H]1CCc2ccc(OC)cc2C1,inactive
18,Cc1cc(SC2=C(O)C[C@@](CCc3ccc(N)cc3)(C(C)C)OC2=O)c(C(C)(C)C)cc1CO,inactive
19,CCCc1nc(C)c2c(=O)[nH]c(-c3cc(S(=O)(=O)N4CCN(CC)CC4)ccc3OCC)nn12,inactive
20,O=C(C1CCCCC1)N1CC(=O)N2CCCc3ccccc3C2C1 (stereo not given),inactive
